# According to paper PMC7862700, “An all-to-all approach to the identification of sequence-specific readers for epigenetic DNA modifications on cytosine”:
# Assays:
# Assay in all cases: DAPPL (digital affinity profiling via proximity ligation, sequencing); 10 mM Tris-HCl pH 7.5, 50 mM NaCl, 1 mM DTT, 4% glycerol, room temperature, 30 min; GST-TFs on glutathione beads, 16-mer random dsDNA library, 0.1% formaldehyde crosslink after washing; high values mean tight binding
# FLI1 = target: T1, FLI1 (Homo sapiens, UniProt Q01543 1-452); conditions: protein: recombinant; tags: N-terminal GST; dsDNA, one strand shown
# T1 sequence: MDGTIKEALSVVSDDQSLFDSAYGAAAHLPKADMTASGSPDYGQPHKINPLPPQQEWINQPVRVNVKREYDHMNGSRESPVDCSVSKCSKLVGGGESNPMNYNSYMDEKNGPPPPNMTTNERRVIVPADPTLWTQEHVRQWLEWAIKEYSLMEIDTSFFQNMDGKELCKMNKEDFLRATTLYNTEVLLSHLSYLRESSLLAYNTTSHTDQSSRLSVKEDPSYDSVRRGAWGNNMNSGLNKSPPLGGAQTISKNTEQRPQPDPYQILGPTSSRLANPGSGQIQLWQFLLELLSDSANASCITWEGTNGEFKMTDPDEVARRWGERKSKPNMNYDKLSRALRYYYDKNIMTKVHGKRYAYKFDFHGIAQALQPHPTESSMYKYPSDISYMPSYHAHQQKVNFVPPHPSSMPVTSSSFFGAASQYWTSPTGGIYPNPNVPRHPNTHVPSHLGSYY
# How it was run: (§1)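 Sequencing on an Illumina NextSeq500 followed washing, crosslinking with 0.1% formaldehyde, proximity ligation (BsaI/T4 ligase, 1 h, 37 °C) and PCR amplification of pools that had been incubated for 30 min at room temperature with 200 nmole of a random double-stranded 16-mer DNA library in Tris/NaCl/DTT/glycerol buffer. Each pool held DNA-barcoded human transcription factors, expressed in yeast as GST fusions and captured on glutathione beads, plus a tag-only sample. Binding signal is a hexamer's read frequency for a factor divided by its frequency in the tag-only sample.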
# ELK1 = target: T2, ELK1 (Homo sapiens, UniProt P19419 1-428); conditions: protein: recombinant; tags: N-terminal GST; dsDNA, one strand shown
# T2 sequence: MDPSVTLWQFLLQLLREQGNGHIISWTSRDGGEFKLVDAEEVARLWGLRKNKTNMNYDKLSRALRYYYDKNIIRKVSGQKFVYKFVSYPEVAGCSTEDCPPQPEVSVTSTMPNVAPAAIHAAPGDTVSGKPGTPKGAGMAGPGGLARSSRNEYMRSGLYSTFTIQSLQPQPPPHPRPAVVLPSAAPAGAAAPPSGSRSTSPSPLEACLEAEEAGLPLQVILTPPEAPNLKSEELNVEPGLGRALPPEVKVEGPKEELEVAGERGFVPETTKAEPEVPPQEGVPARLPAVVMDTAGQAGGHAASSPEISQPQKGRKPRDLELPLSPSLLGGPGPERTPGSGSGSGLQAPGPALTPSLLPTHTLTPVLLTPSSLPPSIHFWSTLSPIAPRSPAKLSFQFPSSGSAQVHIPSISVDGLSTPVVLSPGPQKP
# How it was run: as §1
# GABPA = target: T3, GABPA (Homo sapiens, UniProt Q06546 1-454); conditions: protein: recombinant; tags: N-terminal GST; dsDNA, one strand shown
# T3 sequence: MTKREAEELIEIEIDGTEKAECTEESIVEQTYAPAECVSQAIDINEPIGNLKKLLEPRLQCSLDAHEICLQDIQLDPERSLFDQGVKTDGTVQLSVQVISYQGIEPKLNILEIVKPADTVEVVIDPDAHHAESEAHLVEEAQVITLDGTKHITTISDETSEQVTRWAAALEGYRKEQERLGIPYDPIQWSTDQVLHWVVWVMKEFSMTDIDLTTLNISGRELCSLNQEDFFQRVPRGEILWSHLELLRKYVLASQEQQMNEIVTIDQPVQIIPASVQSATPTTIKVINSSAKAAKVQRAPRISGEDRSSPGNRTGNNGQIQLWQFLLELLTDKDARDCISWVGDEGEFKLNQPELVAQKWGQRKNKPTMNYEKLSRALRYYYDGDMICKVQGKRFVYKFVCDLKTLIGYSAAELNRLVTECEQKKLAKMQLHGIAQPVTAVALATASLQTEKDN
# How it was run: as §1
# ERG = target: T4, ERG (Homo sapiens, UniProt P11308 1-479); conditions: protein: recombinant; tags: N-terminal GST; dsDNA, one strand shown
# T4 sequence: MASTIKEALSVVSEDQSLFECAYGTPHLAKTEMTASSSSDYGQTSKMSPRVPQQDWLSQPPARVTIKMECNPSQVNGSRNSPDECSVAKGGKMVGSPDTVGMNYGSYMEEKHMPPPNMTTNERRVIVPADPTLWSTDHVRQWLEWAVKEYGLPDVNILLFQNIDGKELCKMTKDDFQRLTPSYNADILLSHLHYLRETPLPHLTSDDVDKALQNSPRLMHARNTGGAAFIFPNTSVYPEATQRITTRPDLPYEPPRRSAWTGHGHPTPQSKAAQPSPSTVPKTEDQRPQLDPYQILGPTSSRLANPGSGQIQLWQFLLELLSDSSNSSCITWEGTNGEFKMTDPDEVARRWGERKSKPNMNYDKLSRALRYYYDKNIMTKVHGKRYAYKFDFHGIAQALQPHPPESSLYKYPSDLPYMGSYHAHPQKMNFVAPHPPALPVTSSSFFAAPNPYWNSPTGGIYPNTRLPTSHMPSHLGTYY
# How it was run: as §1
# ELF1 = ELF1 (Homo sapiens, UniProt P32519 1-619); conditions: protein: recombinant; tags: N-terminal GST; dsDNA, one strand shown
# How it was run: as §1
# EHF = target: T5, EHF (Homo sapiens, UniProt Q9NZC4 1-300); conditions: protein: recombinant; tags: N-terminal GST; dsDNA, one strand shown
# T5 sequence: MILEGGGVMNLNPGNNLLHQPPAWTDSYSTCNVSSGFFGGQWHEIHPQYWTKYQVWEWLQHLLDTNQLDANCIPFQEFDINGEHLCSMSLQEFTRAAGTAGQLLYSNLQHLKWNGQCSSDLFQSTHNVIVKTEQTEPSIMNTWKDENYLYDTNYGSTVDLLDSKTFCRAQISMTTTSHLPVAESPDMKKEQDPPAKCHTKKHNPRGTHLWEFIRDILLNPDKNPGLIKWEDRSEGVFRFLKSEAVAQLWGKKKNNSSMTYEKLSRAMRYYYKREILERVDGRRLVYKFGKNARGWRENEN
# How it was run: as §1
# SPI1 = SPI1 (Homo sapiens, UniProt P17947 1-270); conditions: protein: recombinant; tags: N-terminal GST; dsDNA, one strand shown
# How it was run: as §1
# SPIB = SPIB (Homo sapiens, UniProt Q01892 1-262); conditions: protein: recombinant; tags: N-terminal GST; dsDNA, one strand shown
# How it was run: as §1
# ELK3 = target: T6, ELK3 (Homo sapiens, UniProt P41970 1-407); conditions: protein: recombinant; tags: N-terminal GST; dsDNA, one strand shown
# T6 sequence: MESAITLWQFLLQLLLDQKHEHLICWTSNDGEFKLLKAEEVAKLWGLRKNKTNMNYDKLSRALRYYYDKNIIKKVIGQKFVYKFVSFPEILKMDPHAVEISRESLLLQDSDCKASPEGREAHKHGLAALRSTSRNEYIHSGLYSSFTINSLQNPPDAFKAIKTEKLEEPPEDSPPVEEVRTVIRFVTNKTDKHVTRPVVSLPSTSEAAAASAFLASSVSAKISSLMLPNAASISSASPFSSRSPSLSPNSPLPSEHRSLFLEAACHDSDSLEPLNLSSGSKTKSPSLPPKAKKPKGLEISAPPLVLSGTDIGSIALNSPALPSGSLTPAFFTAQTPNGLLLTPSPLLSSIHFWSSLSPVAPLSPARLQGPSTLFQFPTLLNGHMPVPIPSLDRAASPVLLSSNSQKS
# How it was run: as §1
# FEV = target: T7, FEV (Homo sapiens, UniProt Q99581 1-238); conditions: protein: recombinant; tags: N-terminal GST; dsDNA, one strand shown
# T7 sequence: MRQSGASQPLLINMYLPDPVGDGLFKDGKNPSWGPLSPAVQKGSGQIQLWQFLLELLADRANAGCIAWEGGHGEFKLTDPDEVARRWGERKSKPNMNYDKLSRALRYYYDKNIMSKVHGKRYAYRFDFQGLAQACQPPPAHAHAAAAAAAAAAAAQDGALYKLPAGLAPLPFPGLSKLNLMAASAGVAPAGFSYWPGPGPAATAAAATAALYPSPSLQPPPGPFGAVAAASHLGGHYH
# How it was run: as §1
# ETV5 = ETV5 (Homo sapiens, UniProt P41161 1-510); conditions: protein: recombinant; tags: N-terminal GST; dsDNA, one strand shown
# How it was run: as §1
# HSF1 = HSF1 (Homo sapiens, UniProt Q00613 1-529); conditions: protein: recombinant; tags: N-terminal GST; chain copies: 3; dsDNA, one strand shown
# How it was run: as §1
# SPIC = target: T8, SPIC (Homo sapiens, UniProt Q8N5J4 1-248); conditions: protein: recombinant; tags: N-terminal GST; dsDNA, one strand shown
# T8 sequence: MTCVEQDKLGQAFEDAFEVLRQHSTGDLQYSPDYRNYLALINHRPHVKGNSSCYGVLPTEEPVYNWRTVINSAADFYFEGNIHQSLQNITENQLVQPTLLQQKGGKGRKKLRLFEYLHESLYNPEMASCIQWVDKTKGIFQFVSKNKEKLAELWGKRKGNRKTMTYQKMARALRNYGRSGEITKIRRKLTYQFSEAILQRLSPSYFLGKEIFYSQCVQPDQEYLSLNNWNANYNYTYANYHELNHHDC
# How it was run: as §1
# ELF4 = ELF4 (Homo sapiens, UniProt Q99607 1-663); conditions: protein: recombinant; tags: N-terminal GST; dsDNA, one strand shown
# How it was run: as §1
# ELK4 = target: T9, ELK4 (Homo sapiens, UniProt P28324-2 1-405); conditions: protein: recombinant; tags: N-terminal GST; dsDNA, one strand shown
# T9 sequence: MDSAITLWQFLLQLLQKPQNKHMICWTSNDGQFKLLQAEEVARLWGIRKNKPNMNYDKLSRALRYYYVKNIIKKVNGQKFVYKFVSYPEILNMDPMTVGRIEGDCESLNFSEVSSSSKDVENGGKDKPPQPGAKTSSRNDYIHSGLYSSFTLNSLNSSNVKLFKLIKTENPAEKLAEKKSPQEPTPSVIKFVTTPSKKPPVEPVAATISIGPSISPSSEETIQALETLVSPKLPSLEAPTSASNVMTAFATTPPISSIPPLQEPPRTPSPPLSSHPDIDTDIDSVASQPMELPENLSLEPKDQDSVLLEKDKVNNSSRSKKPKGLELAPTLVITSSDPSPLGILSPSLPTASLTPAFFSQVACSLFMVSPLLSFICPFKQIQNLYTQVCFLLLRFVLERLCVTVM
# How it was run: as §1
# ETV2 = target: T10, ETV2 (Homo sapiens, UniProt O00321 1-342); conditions: protein: recombinant; tags: N-terminal GST; dsDNA, one strand shown
# T10 sequence: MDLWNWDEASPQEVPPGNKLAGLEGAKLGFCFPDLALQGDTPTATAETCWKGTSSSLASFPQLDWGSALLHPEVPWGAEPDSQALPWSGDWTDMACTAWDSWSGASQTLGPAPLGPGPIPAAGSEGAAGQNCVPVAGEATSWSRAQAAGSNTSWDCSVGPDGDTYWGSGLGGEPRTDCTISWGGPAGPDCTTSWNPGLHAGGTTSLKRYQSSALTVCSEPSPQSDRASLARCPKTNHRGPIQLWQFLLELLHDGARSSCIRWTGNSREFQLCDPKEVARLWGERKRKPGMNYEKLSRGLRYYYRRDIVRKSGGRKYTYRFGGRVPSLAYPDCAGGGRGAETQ
# How it was run: as §1
# ELF3 = target: T11, ELF3 (Homo sapiens, UniProt P78545 1-371); conditions: protein: recombinant; tags: N-terminal GST; dsDNA, one strand shown
# T11 sequence: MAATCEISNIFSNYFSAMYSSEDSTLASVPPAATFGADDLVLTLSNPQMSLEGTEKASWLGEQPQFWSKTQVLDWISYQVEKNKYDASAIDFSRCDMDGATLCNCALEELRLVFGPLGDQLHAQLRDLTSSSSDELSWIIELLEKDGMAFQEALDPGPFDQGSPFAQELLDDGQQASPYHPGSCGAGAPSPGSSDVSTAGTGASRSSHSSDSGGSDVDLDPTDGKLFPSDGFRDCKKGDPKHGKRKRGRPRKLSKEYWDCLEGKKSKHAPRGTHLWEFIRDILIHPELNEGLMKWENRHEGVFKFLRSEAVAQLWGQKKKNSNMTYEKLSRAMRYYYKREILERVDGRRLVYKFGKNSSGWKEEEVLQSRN
# How it was run: as §1
# CRX = CRX (Homo sapiens, UniProt O43186 1-299); conditions: protein: recombinant; tags: N-terminal GST; dsDNA, one strand shown
# How it was run: as §1
# ETV1 = ETV1 (Homo sapiens, UniProt P50549 1-477); conditions: protein: recombinant; tags: N-terminal GST; dsDNA, one strand shown
# How it was run: as §1
# ETV5, sequence (P41161 whole entry): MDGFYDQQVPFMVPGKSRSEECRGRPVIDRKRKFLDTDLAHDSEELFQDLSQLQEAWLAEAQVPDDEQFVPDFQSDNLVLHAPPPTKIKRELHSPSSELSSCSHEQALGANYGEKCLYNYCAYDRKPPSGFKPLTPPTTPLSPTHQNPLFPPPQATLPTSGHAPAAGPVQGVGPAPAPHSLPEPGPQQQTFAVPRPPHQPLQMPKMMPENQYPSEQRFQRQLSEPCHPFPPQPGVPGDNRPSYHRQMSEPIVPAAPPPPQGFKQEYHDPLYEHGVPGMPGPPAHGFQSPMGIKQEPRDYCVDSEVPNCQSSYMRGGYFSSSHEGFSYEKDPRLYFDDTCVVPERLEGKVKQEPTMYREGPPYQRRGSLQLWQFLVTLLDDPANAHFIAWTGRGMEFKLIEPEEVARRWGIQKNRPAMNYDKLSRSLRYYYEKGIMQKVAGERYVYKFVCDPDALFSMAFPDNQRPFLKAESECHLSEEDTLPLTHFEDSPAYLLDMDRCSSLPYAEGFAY
# SPIB, sequence (Q01892 whole entry): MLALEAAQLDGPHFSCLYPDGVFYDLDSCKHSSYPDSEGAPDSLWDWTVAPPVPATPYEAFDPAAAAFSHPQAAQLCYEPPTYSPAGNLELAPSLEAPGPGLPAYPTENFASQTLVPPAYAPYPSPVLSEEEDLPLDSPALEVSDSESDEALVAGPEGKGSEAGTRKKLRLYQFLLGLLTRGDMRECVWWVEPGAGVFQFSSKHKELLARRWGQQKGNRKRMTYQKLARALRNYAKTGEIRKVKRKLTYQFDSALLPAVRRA
# ELF4, sequence (Q99607 whole entry): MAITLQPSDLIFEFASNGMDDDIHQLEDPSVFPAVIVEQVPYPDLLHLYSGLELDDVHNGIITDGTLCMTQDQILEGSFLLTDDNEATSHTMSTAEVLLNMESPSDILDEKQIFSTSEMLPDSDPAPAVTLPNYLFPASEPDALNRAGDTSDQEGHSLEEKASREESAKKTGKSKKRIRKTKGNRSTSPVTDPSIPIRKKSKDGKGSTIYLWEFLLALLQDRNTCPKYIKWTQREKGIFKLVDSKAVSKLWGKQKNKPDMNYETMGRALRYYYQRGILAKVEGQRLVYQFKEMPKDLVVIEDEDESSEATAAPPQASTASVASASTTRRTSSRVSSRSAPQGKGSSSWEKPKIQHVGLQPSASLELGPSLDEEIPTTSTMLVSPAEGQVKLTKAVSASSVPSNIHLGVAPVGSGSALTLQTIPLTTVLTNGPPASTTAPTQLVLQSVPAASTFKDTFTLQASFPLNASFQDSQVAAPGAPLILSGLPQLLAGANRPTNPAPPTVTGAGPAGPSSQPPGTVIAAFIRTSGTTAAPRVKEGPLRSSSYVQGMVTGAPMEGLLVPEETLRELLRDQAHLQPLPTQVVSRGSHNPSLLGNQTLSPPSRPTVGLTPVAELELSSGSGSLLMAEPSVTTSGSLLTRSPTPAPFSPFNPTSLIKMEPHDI
# ELF1, sequence (P32519 whole entry): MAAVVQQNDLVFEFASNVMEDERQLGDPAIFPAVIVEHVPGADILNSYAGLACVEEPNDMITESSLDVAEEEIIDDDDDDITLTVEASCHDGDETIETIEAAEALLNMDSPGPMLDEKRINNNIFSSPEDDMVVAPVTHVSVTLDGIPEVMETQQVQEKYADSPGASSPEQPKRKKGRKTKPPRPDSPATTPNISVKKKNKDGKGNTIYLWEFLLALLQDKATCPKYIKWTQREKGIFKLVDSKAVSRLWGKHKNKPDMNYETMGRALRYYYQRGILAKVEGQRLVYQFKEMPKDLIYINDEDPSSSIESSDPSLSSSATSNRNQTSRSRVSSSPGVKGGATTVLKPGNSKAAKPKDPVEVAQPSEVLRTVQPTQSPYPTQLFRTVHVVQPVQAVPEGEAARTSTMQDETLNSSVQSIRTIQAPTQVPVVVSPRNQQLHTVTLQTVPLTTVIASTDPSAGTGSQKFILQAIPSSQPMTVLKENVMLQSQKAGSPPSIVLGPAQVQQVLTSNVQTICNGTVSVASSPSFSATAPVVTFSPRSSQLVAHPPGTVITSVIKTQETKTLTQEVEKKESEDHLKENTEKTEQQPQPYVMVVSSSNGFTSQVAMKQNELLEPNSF
# ETV1, sequence (P50549 whole entry): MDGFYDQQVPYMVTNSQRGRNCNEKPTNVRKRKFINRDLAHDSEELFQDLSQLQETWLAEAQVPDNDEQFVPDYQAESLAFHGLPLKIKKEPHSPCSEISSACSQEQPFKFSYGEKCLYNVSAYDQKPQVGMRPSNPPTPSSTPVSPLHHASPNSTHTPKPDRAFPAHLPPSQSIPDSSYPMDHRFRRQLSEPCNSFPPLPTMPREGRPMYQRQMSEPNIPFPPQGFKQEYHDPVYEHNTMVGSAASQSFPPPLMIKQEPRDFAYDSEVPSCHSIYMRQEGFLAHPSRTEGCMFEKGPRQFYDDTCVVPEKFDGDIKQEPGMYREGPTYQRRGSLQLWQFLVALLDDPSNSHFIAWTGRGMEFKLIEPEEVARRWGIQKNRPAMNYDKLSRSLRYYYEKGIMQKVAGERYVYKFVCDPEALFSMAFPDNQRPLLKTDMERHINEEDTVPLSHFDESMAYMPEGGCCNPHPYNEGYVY
# HSF1, sequence (Q00613 whole entry): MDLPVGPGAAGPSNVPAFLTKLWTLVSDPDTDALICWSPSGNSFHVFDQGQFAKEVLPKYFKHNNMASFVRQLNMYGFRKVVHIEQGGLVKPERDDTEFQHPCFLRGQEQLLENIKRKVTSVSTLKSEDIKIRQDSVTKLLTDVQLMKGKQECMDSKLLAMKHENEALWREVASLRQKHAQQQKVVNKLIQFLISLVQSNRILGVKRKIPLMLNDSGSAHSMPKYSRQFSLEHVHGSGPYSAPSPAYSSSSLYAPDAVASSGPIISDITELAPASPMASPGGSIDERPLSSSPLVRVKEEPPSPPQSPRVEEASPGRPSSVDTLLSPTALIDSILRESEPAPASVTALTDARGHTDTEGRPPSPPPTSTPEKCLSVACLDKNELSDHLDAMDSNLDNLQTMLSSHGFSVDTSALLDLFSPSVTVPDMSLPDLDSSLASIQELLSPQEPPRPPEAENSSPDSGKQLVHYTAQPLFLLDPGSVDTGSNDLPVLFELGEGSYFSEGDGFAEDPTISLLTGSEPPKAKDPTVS
# CRX, sequence (O43186 whole entry): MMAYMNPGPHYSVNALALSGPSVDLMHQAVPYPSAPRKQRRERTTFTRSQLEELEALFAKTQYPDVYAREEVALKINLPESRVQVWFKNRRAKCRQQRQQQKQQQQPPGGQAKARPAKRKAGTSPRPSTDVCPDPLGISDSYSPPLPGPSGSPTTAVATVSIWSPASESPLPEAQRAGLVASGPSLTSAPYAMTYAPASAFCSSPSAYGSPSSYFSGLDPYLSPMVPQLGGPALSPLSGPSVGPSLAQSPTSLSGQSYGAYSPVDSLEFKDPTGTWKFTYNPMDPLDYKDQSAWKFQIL
sequence,measurement,setting,value
CCCTTC,binding signal,FLI1,"1.55 fold enrichment (6-mer frequency, TF over GST control)"
same,binding signal,ELK1,"1.55 fold enrichment (6-mer frequency, TF over GST control)"
same,binding signal,GABPA,"1.39 fold enrichment (6-mer frequency, TF over GST control)"
same,binding signal,ERG,"1.48 fold enrichment (6-mer frequency, TF over GST control)"
same,binding signal,ELF1,"1.45 fold enrichment (6-mer frequency, TF over GST control)"
same,binding signal,EHF,"1.52 fold enrichment (6-mer frequency, TF over GST control)"
same,binding signal,SPI1,"1.52 fold enrichment (6-mer frequency, TF over GST control)"
same,binding signal,SPIB,"1.56 fold enrichment (6-mer frequency, TF over GST control)"
same,binding signal,ELK3,"1.44 fold enrichment (6-mer frequency, TF over GST control)"
same,binding signal,FEV,"1.47 fold enrichment (6-mer frequency, TF over GST control)"
same,binding signal,ETV5,"1.54 fold enrichment (6-mer frequency, TF over GST control)"
same,binding signal,HSF1,"1.35 fold enrichment (6-mer frequency, TF over GST control)"
same,binding signal,SPIC,"1.19 fold enrichment (6-mer frequency, TF over GST control)"
same,binding signal,ELF4,"1.49 fold enrichment (6-mer frequency, TF over GST control)"
same,binding signal,ELK4,"1.35 fold enrichment (6-mer frequency, TF over GST control)"
same,binding signal,ETV2,"1.33 fold enrichment (6-mer frequency, TF over GST control)"
same,binding signal,ELF3,"1.46 fold enrichment (6-mer frequency, TF over GST control)"
same,binding signal,CRX,"1.05 fold enrichment (6-mer frequency, TF over GST control)"
same,binding signal,ETV1,"1.51 fold enrichment (6-mer frequency, TF over GST control)"
